Data: PubChem BioAssay
A number with no mark means an inactive call. For some assays here: Entries with a potency or affinity are not part of this list. The source made the active and inactive calls. Unless noted, no rule for the calls is given here.

Tests used:
[1] = antimalarial activity against Dd2 strain (AID 2302;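 active = growth inhibition above 50% at the single 2 µM test dose, taken to imply half-maximal potency below 2 µM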;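 also: 0% = DMSO untreated growth and 100% = chloroquine plus artemisinin killed control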); settings: P. falciparum Dd2 in RBCs, LDH growth readout, 72 h; at 2 µM; stronger effect = higher value
[2] = HepG2 cytotoxicity, primary screen, cytotoxicity control for P. falciparum antimalarial project, cell-based, ATP luminescence (AID 2303;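 active = inhibition above 50%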;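 also: 0% = DMSO wells and 100% = digitonin-killed cells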); settings: HepG2 viability, 24-48 h, at 10 µM, stronger effect = higher value
[3] = biological target: L-lactate dehydrogenase (Plasmodium falciparum (isolate CDC / Honduras)) (UniProt Q27743); assay: PfLDH activity inhibition – cell lysate, 3D7 strain, counter-screen for P. falciparum growth inhibition project (AID 2304);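 also: 0% = vehicle and 100% = reference inhibitor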; settings: P. falciparum 3D7 crude extract, LDH APAD/NBT absorbance; at 2 µM; stronger effect = higher value
[4] = inhibition of 3D7 malaria parasite growth – strain 3D7 (AID 2306);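 also: 0% = DMSO wells and 100% = chloroquine plus artemisinin control wells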; settings: P. falciparum 3D7 erythrocytic growth, LDH absorbance, 72 h; at 2 µM; stronger effect = higher value
[5] = biological target: Calcium-dependent protein kinase 1 (Plasmodium falciparum (isolate 3D7)) (UniProt P62344); assay: PfCDPK1 kinase inhibitors, biochemical, TCAMS library (AID 1159585; cut-off not given, nearly all actives have IC50 up to about 0.98 µM;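 also: inhibitors leave more ATP so luminescence rises with inhibition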); settings: recombinant PfCDPK1, Kinase-Glo ATP depletion luminescence
[6] = biological target: Plasmodium falciparum protein kinase 6 (PK6, PF3D7_1337100) (UniProt Q8IDW1); assay: PfPK6 kinase inhibitors, biochemical, TCAMS library (AID 1159586); settings: recombinant PfPK6, Kinase-Glo ATP depletion luminescence
[7] = biological target: Protein kinase 7 (PK7), Plasmodium falciparum 3D7 (PF3D7_0213400) (UniProt Q7YTF7); assay: inhibition of Plasmodium PK7 catalytic activity – biochemical, TCAMS antimalarial set, Kinase-Glo luminescence (AID 1159587); settings: recombinant PfPK7, Kinase-Glo ATP depletion luminescence
[8] = biological target: Calcium-dependent protein kinase 4 (Plasmodium falciparum (isolate 3D7)) (UniProt Q8IBS5); assay: PfCDPK4 kinase inhibitors, biochemical, TCAMS library (AID 1159588; cut-off not given, nearly all actives have IC50 up to about 0.91 µM); settings: recombinant PfCDPK4, Kinase-Glo ATP depletion luminescence
Calcium-dependent protein kinase 4 (Plasmodium falciparum (isolate 3D7)), sequence (Q8IBS5 whole entry, looked up): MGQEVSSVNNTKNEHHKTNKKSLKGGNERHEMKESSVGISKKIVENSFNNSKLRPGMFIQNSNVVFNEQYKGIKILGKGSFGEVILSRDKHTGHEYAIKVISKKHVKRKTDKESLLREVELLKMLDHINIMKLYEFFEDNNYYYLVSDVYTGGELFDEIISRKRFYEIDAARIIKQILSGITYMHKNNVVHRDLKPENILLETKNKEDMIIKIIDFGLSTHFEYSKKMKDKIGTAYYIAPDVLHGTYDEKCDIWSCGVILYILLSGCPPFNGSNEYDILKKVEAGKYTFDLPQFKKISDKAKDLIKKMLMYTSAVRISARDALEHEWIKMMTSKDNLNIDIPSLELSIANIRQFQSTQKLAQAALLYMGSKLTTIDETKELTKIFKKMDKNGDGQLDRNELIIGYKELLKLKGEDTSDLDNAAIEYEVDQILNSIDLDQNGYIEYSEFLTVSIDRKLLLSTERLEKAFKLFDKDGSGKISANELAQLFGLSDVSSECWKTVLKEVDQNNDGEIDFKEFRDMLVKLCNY

Plasmodium falciparum protein kinase 6 (PK6, PF3D7_1337100), sequence (Q8IDW1 1-305): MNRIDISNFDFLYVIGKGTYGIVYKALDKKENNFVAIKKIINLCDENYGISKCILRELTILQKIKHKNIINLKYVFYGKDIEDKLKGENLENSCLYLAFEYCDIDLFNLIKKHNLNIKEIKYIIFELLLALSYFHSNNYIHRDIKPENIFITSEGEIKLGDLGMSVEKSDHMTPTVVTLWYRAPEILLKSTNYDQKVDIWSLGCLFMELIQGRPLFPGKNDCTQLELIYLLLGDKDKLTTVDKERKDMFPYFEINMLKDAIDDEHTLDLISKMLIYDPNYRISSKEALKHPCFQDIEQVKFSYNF
Calcium-dependent protein kinase 1 (Plasmodium falciparum (isolate 3D7)), sequence (P62344 whole entry, looked up): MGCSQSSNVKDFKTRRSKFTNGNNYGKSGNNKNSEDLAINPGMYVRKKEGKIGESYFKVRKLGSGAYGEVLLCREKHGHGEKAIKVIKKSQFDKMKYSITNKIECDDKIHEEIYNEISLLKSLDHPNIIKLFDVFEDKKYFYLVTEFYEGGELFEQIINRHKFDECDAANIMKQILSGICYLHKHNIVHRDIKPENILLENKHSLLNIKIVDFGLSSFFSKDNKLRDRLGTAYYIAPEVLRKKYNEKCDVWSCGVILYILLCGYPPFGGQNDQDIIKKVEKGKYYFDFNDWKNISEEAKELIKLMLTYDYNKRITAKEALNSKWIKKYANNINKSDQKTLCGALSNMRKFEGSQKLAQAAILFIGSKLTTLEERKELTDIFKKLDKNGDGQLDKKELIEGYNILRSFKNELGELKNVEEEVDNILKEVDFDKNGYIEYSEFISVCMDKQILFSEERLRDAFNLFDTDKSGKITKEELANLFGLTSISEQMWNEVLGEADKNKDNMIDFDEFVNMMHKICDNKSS
Protein kinase 7 (PK7), Plasmodium falciparum 3D7 (PF3D7_0213400), sequence (Q7YTF7 1-343): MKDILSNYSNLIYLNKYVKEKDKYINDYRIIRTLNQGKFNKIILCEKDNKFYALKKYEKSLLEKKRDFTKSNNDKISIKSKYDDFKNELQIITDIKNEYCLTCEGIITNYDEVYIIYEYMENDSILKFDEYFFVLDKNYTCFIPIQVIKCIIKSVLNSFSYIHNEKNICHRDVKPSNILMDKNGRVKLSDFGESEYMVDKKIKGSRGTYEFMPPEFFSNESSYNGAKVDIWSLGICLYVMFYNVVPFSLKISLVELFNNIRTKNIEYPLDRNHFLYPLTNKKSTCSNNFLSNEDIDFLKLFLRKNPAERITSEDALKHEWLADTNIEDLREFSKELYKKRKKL
L-lactate dehydrogenase (Plasmodium falciparum (isolate CDC / Honduras)), sequence (Q27743 whole entry, looked up): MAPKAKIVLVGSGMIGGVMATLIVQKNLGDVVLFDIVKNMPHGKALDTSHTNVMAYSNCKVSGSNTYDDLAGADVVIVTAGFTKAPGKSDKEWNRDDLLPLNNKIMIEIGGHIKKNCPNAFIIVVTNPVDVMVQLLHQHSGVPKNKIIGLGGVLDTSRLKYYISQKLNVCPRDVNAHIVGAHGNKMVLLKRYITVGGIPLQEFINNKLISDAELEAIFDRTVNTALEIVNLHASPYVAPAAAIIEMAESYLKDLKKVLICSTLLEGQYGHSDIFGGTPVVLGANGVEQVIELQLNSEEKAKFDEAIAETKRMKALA

Row | SMILES | growth inhibition [1] | inhibition [2] | inhibition [3] | growth inhibition [4] | outcome [5] | outcome [6] | outcome [7] | outcome [8]
1 | COC1CCC(C(=O)Nc2ccc(-c3cccc(-c4nc5c(C)cccc5[nH]4)c3)cc2)CC1 (stereo not given) | 60% (active) | 89% (active) | 1% | 97% (active) | inactive | inactive | inactive | inactive
2 | O=c1[nH]c(=O)n2c(nc3ccccc32)[nH]1 | -1% | 21% | 6% | 95% (active) | inactive | inactive | inactive | inactive
3 | Clc1ccccc1OCc1ccccn1 | 2% | 2% | -3% | 85% (active) | inactive | inactive | inactive | inactive
4 | COc1cc2c(cc1C(F)(F)F)N(C(=O)Nc1cc(F)c(F)c(-c3cccnc3)c1)CC2 | 15% | 20% | 3% | 90% (active) | inactive | inactive | inactive | inactive
5 | CNC(=O)Cc1ccc(C(=O)Nc2cccc(-c3ccc(-c4nc5c(C)cccc5[nH]4)s3)c2)cc1 | 25% | 66% (active) | 0% | 91% (active) | inactive | inactive | inactive | inactive
6 | CC1N=C(N)N=C(N)N1OCc1ccccc1 (stereo not given) | 72% (active) | 62% (active) | 7% | 94% (active) | inactive | inactive | inactive | inactive
7 | COc1cc(C(=O)Nc2ccc3nc(N4CCN(C)CC4)cc(C)c3c2)cc(OC)c1OC | 79% (active) | 18% | -6% | 102% (active) | inactive | inactive | inactive | inactive
8 | COc1ccc(-c2c3c(=O)n(C)c(=O)n(C)c3c3nnc4ccccc4n23)cc1 | 86% (active) | -7% | -2% | 96% (active) | inactive | inactive | inactive | inactive
9 | COc1cc2nc(Nc3ccc4c(ccn4Cc4ccccc4)c3)nc(Nc3ccc4c(ccn4Cc4ccccc4)c3)c2cc1OC | 80% (active) | -6% | 2% | 89% (active) | inactive | inactive | inactive | inactive
10 | O=C(/C=C/c1ccc(F)c(Br)c1)NCCCCCN1CCC(c2c[nH]c3ccccc23)CC1 | 10% | 39% | -7% | 92% (active) | inactive | inactive | inactive | inactive
11 | CC(C)c1cn2c3c(cc(C(=O)N[C@@H](Cc4ccccc4)[C@H](O)CNC4CCCCC4)cc13)N(C)S(=O)(=O)CC2 | 99% (active) | 9% | 0% | 98% (active) | inactive | inactive | inactive | inactive
12 | CCC(C)(C)n1c(C)cc2c3c(N)nc(N)nc3ccc21 | 85% (active) | 69% (active) | 1% | 97% (active) | inactive | inactive | inactive | inactive
13 | COCCN(C)CCCOc1cc2c(cc1OC)ncn2-c1cc(OCc2ccccc2C(F)(F)F)c(C(N)=O)s1 | 49% | 24% | 2% | 98% (active) | inactive | inactive | inactive | inactive
14 | Cc1[nH]c2ccccc2c1C(=O)C(C)Sc1nnc(-c2ccccc2F)o1 (stereo not given) | 99% (active) | 24% | -2% | 99% (active) | inactive | inactive | inactive | inactive
15 | Cc1cnc(Nc2cccnc2)nc1Nc1ccccc1C(=O)NC(C)C | 26% | 9% | 0% | 85% (active) | inactive | inactive | inactive | inactive
16 | COc1cc2cc(-c3nc4ccccc4[nH]3)c(N)nc2cc1OC | 100% (active) | 91% (active) | 1% | 100% (active) | inactive | inactive | inactive | inactive
17 | Cc1cccc(Cl)c1S(=O)(=O)Nc1cccc(CCN2CCC(N3CCCCC3)CC2)c1 | 18% | 34% | 2% | 91% (active) | inactive | inactive | inactive | inactive
18 | CCN1CCN(Cc2ccc3nc(-c4cc(C)n(Cc5cc(Cl)ccc5OCc5ccccc5)n4)[nH]c3c2)CC1 | 97% (active) | 11% | 2% | 102% (active) | inactive | inactive | inactive | inactive
19 | Cc1ccc2nc(C)cc(NN=Cc3ccc(Cl)cc3)c2c1 | 35% | -9% | 6% | 102% (active) | inactive | inactive | inactive | inactive
20 | CO/C(=C\C=C\c1cc2cc(Cl)c(Cl)cc2[nH]1)C(=O)NC1CCN(CCOc2ccccc2)CC1 | 94% (active) | 35% | -3% | 101% (active) | inactive | inactive | inactive | inactive

Row | SMILES | growth inhibition [1] | inhibition [2] | inhibition [3] | growth inhibition [4] | outcome [5] | outcome [6] | outcome [7] | outcome [8]
21 | COc1cc2c(cc1NC(=O)CN1CCN(C(=O)c3ccco3)CC1)oc1ccccc12 | 96% (active) | 13% | -2% | 96% (active) | inactive | inactive | inactive | inactive
22 | NC(N)=NN=CC(=O)Nc1ccc(Cl)c(Cl)c1 | 0% | -14% | 0% | 97% (active) | inactive | inactive | inactive | inactive
23 | COc1c(C2CCN(CCCCNC(=O)c3cccc(-c4ccc(C(F)(F)F)cc4)c3)CC2)ccc2c1CCCC2 | 45% | 50% (active) | -4% | 92% (active) | inactive | inactive | inactive | inactive
24 | O=C(CSc1n[nH]c(=O)n1Cc1ccccc1)Nc1ccccc1-c1ccccc1 | 36% | -8% | 3% | 89% (active) | inactive | inactive | inactive | inactive
25 | Oc1ccc2ccccc2c1CNC1CCCCCC1 | 33% | 9% | 5% | 83% (active) | inactive | inactive | inactive | inactive
26 | O=C(Nc1ccc(-c2cncc(NCCCN3CCCC3)c2)cc1)c1ccccc1 | 49% | -1% | -2% | 94% (active) | inactive | inactive | inactive | inactive
27 | CCCn1c(Sc2ccc(C#N)c([N+](=O)[O-])c2)nnc1-c1ccc(Cl)cc1 | 95% (active) | 12% | -3% | 96% (active) | inactive | inactive | inactive | inactive
28 | N#Cc1ccc(-c2nc(CO)c(C(=O)NCCCCN3CCC(c4ccc5c(c4OCC(N)=O)CCCC5)CC3)s2)cc1 | -1% | 9% | 4% | 92% (active) | inactive | inactive | inactive | inactive
29 | Cc1cccc2[nH]c(-c3cccc(-c4ccc(CNCc5ccc(S(C)(=O)=O)cc5)cc4)c3)nc12 | 98% (active) | 8% | 6% | 101% (active) | inactive | inactive | inactive | inactive
30 | Cc1ccc(O)cc1Nc1ccnc2cc(-c3csc(CN4CCN(C)CC4)n3)ccc12 | 77% (active) | 6% | -4% | 100% (active) | inactive | inactive | inactive | inactive
31 | Cc1cc(N2CCOCC2)nc(Nc2ccc(NC(=O)c3cccc4ccccc34)cc2)n1 | 11% | 44% | -1% | 95% (active) | inactive | inactive | inactive | inactive
32 | O=C(/C=C/c1ccc(Cl)c(Cl)c1)NCCCCCN1CCC(NC(=O)Nc2ccccc2F)CC1 | 25% | 14% | -5% | 95% (active) | inactive | inactive | inactive | inactive
33 | O=C(NCCCCNCC(Cc1cccc(O)c1)c1ccccc1)c1ccc(NC(=O)c2ccc(Cl)cc2)cc1 (stereo not given) | 1% | -1% | 2% | 96% (active) | inactive | inactive | inactive | inactive
34 | Cc1noc(C)c1CN1CCCN(c2ccc3c(c2)CCN(Cc2ccc(-c4ncc[nH]4)cc2)CC3)CC1 | 39% | 1% | 2% | 98% (active) | inactive | inactive | inactive | inactive
35 | COc1cccc(CN2CCC3(CC2)CN(C(=O)Nc2ccc(Cl)c(Cl)c2)C3)c1 | 2% | 29% | 2% | 97% (active) | inactive | inactive | inactive | inactive
36 | Cc1ccc(S(=O)(=O)c2nc(S(=O)(=O)c3ccccc3)sc2NCC2CCCO2)cc1 (stereo not given) | 17% | 4% | 0% | 88% (active) | inactive | inactive | inactive | inactive
37 | COc1ccc(CCNCC(O)COc2nccc3c(S(=O)(=O)N4CCCNCC4)cccc23)cc1OC (stereo not given) | -5% | 59% (active) | -6% | 96% (active) | inactive | inactive | inactive | inactive
38 | CN(C)CCOc1cc(NC(=O)Nc2ccc3c(c2)CCCC3=O)ccc1I | 31% | 29% | -5% | 94% (active) | inactive | inactive | inactive | inactive
39 | OC(CNc1ccnc(Nc2ccc(Cl)cc2)n1)c1ccc(C(F)(F)F)cc1 (stereo not given) | 94% (active) | -2% | -6% | 101% (active) | inactive | inactive | inactive | inactive
40 | Fc1cccc(Cn2ncc3cc(Nc4ncnc5sc(C#Cc6ncc[nH]6)cc45)ccc32)c1 | 30% | 31% | 0% | 101% (active) | inactive | inactive | inactive | inactive
